Test systems include HCT-15 colon; HT29 colon; SNB-75 CNS; U251 CNS; PC-3 prostate; SK-MEL-5 melanoma; UACC-62 melanoma; LOX IMVI melanoma; SK-MEL-28 melanoma; SK-MEL-2 melanoma; EKVX NSCLC; SN12C renal; UO-31 renal; TK-10 renal; ACHN renal; A498 renal; CCRF-CEM leukemia; MOLT-4 leukemia; CAKI-1 renal; SNB-19 CNS.
Holding throughout (test): NCI-60 one-dose screen, 48 h (100 = growth as untreated, 0 = no growth, -100 = all killed)
Details in all cases: 10 µM unless noted

Compounds without any hit were thinned out: in the full panel of roughly 83,000, 20% have a hit.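 Interpretation: 100, growth as untreated; towards 0, rising growth inhibition; 0, no net growth; 0 to -100, cell death. Compounds scoring below 10 were considered active.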 Unmarked numbers belong to inactive results. Active and inactive are the calls of the source.

Regarding `COc1ccc(Oc2nc(Nc3ccc(N4CCOCC4)cc3)ncc2NC(=O)c2cccc(C(F)(F)F)c2)cc1`, the growth with HCT-15 colon is 58.6%; in the experiment on HT29 colon it was 42.2%; with SNB-75 CNS, 82.3%; in the experiment with U251 CNS, 69.3%; in the experiment on PC-3 prostate, 53.7%; in the experiment on SK-MEL-5 melanoma, 92.2%. In addition, the growth in the experiment with UACC-62 melanoma is 78.4%; in the experiment on LOX IMVI melanoma, 52.4%; in the experiment on SK-MEL-28 melanoma, 99.5%; in the experiment on SK-MEL-2 melanoma, 97.2%; with EKVX NSCLC, 81.3%; with SN12C renal, 85.8%. The growth in the experiment on UO-31 renal was 71.2%; with TK-10 renal it was 93%; with ACHN renal it was 79.9%; with A498 renal, 63.4%; in the experiment with CCRF-CEM leukemia, 49.9%; with MOLT-4 leukemia it was 43.7%.
On to `CC(=O)c1c(C)nc2ccccc2c1/C=C/c1cccc(C)c1`, for which the growth with HCT-15 colon is 31.3%; in the experiment with HT29 colon, 18.5%; with SNB-75 CNS, 60%; in the experiment with U251 CNS it was 49.8%; with PC-3 prostate, 65.8%; with SK-MEL-5 melanoma, 54.3%. Further, the growth with UACC-62 melanoma was 47.8%; with LOX IMVI melanoma, 42%; in the experiment with SK-MEL-2 melanoma, 36.2%; with EKVX NSCLC, 71.5%; with SN12C renal it was 67.7%; with UO-31 renal, 56.4%. Besides, the growth with TK-10 renal was 79.9%; with ACHN renal, 73.7%; in the experiment on CAKI-1 renal, 46.3%; in the experiment on A498 renal it was 50.1%; in the experiment on CCRF-CEM leukemia, 54.4%; with MOLT-4 leukemia, 31%.
On to `Cn1cc2c(=O)nc3c(-c4nc5ccccc5[nH]4)n[nH]n3c2n1`, for which the growth in the experiment with HCT-15 colon is 80.1%; with HT29 colon, 89.7%; in the experiment on SNB-75 CNS, 93.4%; in the experiment on U251 CNS it was 89.6%; in the experiment with PC-3 prostate, 67.1%; with SK-MEL-5 melanoma, 53.1%. Further, the growth in the experiment with UACC-62 melanoma is 70.6%; in the experiment on LOX IMVI melanoma, 72.5%; in the experiment with SK-MEL-28 melanoma, 82.5%; with SK-MEL-2 melanoma, 30.4%; in the experiment with EKVX NSCLC it was 95.6%; in the experiment with SN12C renal, 77.9%. The growth with UO-31 renal was 90.8%; in the experiment on TK-10 renal it was 120%; with ACHN renal it was 98.1%; in the experiment with CAKI-1 renal, 86.8%; with A498 renal it was 58.7%; in the experiment on CCRF-CEM leukemia, 6.27% (active). In the experiment with MOLT-4 leukemia, the growth was 47.8%.
Take `OCCN1CCN(c2cc(-c3cccc(OC(F)(F)F)c3)nc3ccc(N4CCCC4)cc23)CC1`: the growth in the experiment on HCT-15 colon was 10.9%; in the experiment with HT29 colon, 5.34% (active); in the experiment with SNB-75 CNS, 53.5%; with U251 CNS it was 29.3%; in the experiment on PC-3 prostate it was 25.9%; in the experiment on SK-MEL-5 melanoma, 46.7%. Further, the growth is 9.02% (active) in the experiment with LOX IMVI melanoma; 71.1% in the experiment on SK-MEL-28 melanoma; 93.3% in the experiment on SK-MEL-2 melanoma; 75.9% in the experiment with EKVX NSCLC; 59.5% in the experiment with SN12C renal; 37.1% in the experiment on UO-31 renal. Also, the growth in the experiment with TK-10 renal was 69.3%; with ACHN renal, 44.7%; with CAKI-1 renal, 40.5%; in the experiment on A498 renal, 68.3%; with CCRF-CEM leukemia it was 40%; with MOLT-4 leukemia it was 11.2%.
Regarding `CC(=O)N1N=C(c2ccc(F)cc2)CC1c1sc(N(C)Cc2ccccc2)nc1Cl` (stereo unspecified), the growth was 88.5% with HCT-15 colon; 94.4% in the experiment with HT29 colon; 92.3% in the experiment with SNB-75 CNS; 98.5% in the experiment with U251 CNS; 86.3% in the experiment with PC-3 prostate; 103% in the experiment on SK-MEL-5 melanoma. Besides, the growth in the experiment with UACC-62 melanoma was 81.2%; with LOX IMVI melanoma it was 96.4%; in the experiment with SK-MEL-28 melanoma, 114%; with SK-MEL-2 melanoma, 96.1%; with EKVX NSCLC it was 87.4%; in the experiment on SN12C renal, 106%. The growth is 74.6% with UO-31 renal; 112% in the experiment with TK-10 renal; 102% in the experiment on ACHN renal; 83.9% with CAKI-1 renal; 104% in the experiment on A498 renal; 96.4% in the experiment on CCRF-CEM leukemia. For the same compound, the growth with MOLT-4 leukemia is 99.7%.
In the case of `Cc1ccc(NC(=O)N/C(N)=N/c2nc(=O)c3ccccc3s2)cc1`, the growth with HCT-15 colon is 104%; with HT29 colon it was 103%; in the experiment on SNB-75 CNS, 83.1%; in the experiment with U251 CNS it was 99.7%; with PC-3 prostate, 101%; in the experiment on SK-MEL-5 melanoma it was 93.4%. Besides, the growth was 83% in the experiment with UACC-62 melanoma; 104% with LOX IMVI melanoma; 102% in the experiment on SK-MEL-28 melanoma; 106% in the experiment on SK-MEL-2 melanoma; 93.7% with EKVX NSCLC; 93.8% in the experiment with SN12C renal. Further, the growth in the experiment with UO-31 renal is 90.4%; in the experiment with TK-10 renal, 116%; with ACHN renal, 102%; in the experiment with A498 renal, 63%; in the experiment on CCRF-CEM leukemia, -23% (active); in the experiment on MOLT-4 leukemia it was 99.8%.
Take `O=C(N/N=C/c1ccc(O)cc1O)c1cccc(Nc2ccnc(C(F)(F)F)c2)c1`: the growth in the experiment with HCT-15 colon was 27.3%; in the experiment with HT29 colon it was 41.6%; in the experiment on SNB-75 CNS it was 32.2%; in the experiment with U251 CNS, 32.1%; with PC-3 prostate it was 61%; with SK-MEL-5 melanoma, 33.7%. Further, the growth with UACC-62 melanoma is -8.61% (active); in the experiment on SK-MEL-28 melanoma, 31.1%; in the experiment on SK-MEL-2 melanoma it was 60.7%; with EKVX NSCLC, 28%; with SN12C renal, 25%; in the experiment with UO-31 renal, 34.7%. For the same compound, the growth in the experiment on TK-10 renal is 42.6%; in the experiment on ACHN renal it was 30.3%; in the experiment with CAKI-1 renal, 40.3%; with A498 renal, 44.9%; with CCRF-CEM leukemia, 6.22% (active); with MOLT-4 leukemia, 12.2%.
Regarding `CCOC(=O)CC1CSC(c2cccc(Cl)c2)=N1` (stereo unspecified), the growth in the experiment on HCT-15 colon was 106%; in the experiment with HT29 colon, 102%; in the experiment on SNB-75 CNS, 106%; in the experiment with SNB-19 CNS it was 106%; with U251 CNS it was 102%; in the experiment on PC-3 prostate, 103%. Further, the growth in the experiment with SK-MEL-5 melanoma is 100%; with SK-MEL-28 melanoma, 110%; with SK-MEL-2 melanoma, 109%; in the experiment with EKVX NSCLC, 100%; in the experiment on SN12C renal, 106%; in the experiment with UO-31 renal, 96.4%. Besides, the growth is 92.1% with TK-10 renal; 109% with ACHN renal; 97.8% in the experiment on CAKI-1 renal; 81.9% with A498 renal; 102% with CCRF-CEM leukemia; 95% with MOLT-4 leukemia.

The record behind these values is PubChem BioAssay (NCI).
